Each structure is given as a SMILES string. Results filed as inconclusive are left out. Where a call stands in place of a potency, no number is given. Values without a mark were called inactive. Active and inactive are the calls of the source. The call rests on the fitted dose curve; in most records, active means well fitted cell-killing curve with a large enough effect in the repeat runs; inconclusive means weak or mixed curves, or effect the other way; inactive means flat fitted curve, though single readings scatter.
Potency means the concentration at half of the fitted maximal effect.

This experiment is described as follows: cAMP Responsive Elements (CRE) small molecule agonists, cell-based qHTS assay: qHTS cell viability counter screen (AID 2060914). Further: nearly all actives have a fitted effect of over 50% in size. The following applies: CRE-bla HEK293T viability, CellTiter-Glo luminescence, 5 h; series mostly up to 92.4 µM. In short, it runs like this: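 In the same wells as the reporter read, viability of CRE-bla HEK 293T cells was quantified by CellTiter-Glo luminescence after a 3 h compound exposure.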
On the technique in general: In qHTS, concentration-response curves come from the screen itself.
Turning to `O=C(O)CCCCC(=O)O`, the Potency result is “inactive”.

`CCOc1ccccc1OCCN[C@H](C)Cc1ccc(OC)c(S(N)(=O)=O)c1`: the Potency entry is “inactive”.

Take `C[C@@H]1CN(c2c(F)c(N)c3c(=O)c(C(=O)O)cn(C4CC4)c3c2F)C[C@H](C)N1`: the activity change, negative = cytotoxicity is -0.413% [at 18.9 µM]. With `O=C(O)CS`, the Potency result is “inactive”.

Consider `CCOC(=O)n1ccn(C)c1=S`, for which the Potency result is “inactive”. On to `C[N+](C)(C)CCCCCCCCCC[N+](C)(C)C`, for which the Potency entry is “inactive”.

As for `c1ccc2ccccc2c1`, the Potency result was “inactive”.

`CCCCCCCCCCn1cc[n+](CCCCCCCCCC)c1C`: the Potency was 48.6 µM (active). Regarding `O=C(NOCC1CC1)c1ccc(F)c(F)c1Nc1ccc(I)cc1Cl`, the Potency result was “inactive”.

For `CC1=C(C(=O)O)N2C(=O)[C@@H](NC(=O)[C@H](N)c3ccccc3)[C@H]2SC1`, the Potency result is “inactive”. Take `CCOC(=O)C1=C(C)NC(C)=C(C(=O)OCC)C1c1ccccc1/C=C/C(=O)OC(C)(C)C`: the Potency entry was “inactive”. Regarding `O=C(O)c1ccccc1NCCc1ccccc1`, the Potency result was “inactive”. Take `CN1CCN(c2ccccc2/C=C2\SCCN(c3ccc(Cl)c(Cl)c3)C2=O)CC1`: the Potency entry is “inactive”.

As to `COC(=O)CCCCC(CCSS/C(CCO)=C(\C)N(C=O)Cc1cnc(C)nc1N)SC(C)=O` (stereo not given), the Potency entry is “inactive”. Regarding `CNC(=S)NN`, the Potency entry was “inactive”. Turning to `O=C(O)c1cc(C(=O)O)cc(C(=O)O)c1`, the Potency result was “inactive”. `COCCCN1CCC(NC(=O)c2cc(Cl)c(N)c3c2OCC3)CC1`: the Potency result is “inactive”. Still for that read-out and setting: as for `Cc1ccc2nc(-c3ccc(N)cc3)sc2c1S(=O)(=O)O`, the entry is “inactive”. Take `CCCCCCCCNC`: the Potency entry was “inactive”. For the molecule `COc1cccc(O)c1O`, the Potency result is “inactive”. Consider `Cc1ncc(COP(=O)(O)O)c(C=O)c1O`, for which the Potency result is “inactive”. As to `C=C1CC[C@H]2O[C@]2(C)CC[C@@H]2[C@@H]1CC2(C)C`, the Potency entry is “inactive”. On the same count and under the same terms, as for `O=C(CC(=O)C(F)(F)F)c1ccccc1`, the entry is “inactive”; as for `O=C(O)CCCCCCCCCCC(=O)O`, “inactive”. Turning to `CO/N=C(\C(=O)N[C@@H]1C(=O)N2C(C(=O)O)=C(CSc3nc(=O)c(O)nn3C)CS[C@H]12)c1csc(N)n1`, the Potency entry is “inactive”. Regarding `C=CCCC`, the Potency entry is “inactive”.

For the molecule `Cn1c(=O)c2c(ncn2C)n(C)c1=O`, the Potency result is “inactive”. Consider `CC(C)Cn1cnc2c(N)nc3ccccc3c21`, for which the activity change, negative = cytotoxicity is -0.0081% [at 18.9 µM]. On to `CCCCCCCCCCCCCCCCCC#N`, for which the Potency result is “inactive”.

Regarding `CC(=O)c1ccccc1N`, the Potency entry is “inactive”.

As to `CC(CCl)OP(=O)(OC(C)CCl)OC(C)CCl` (stereo not given), the Potency entry was “inactive”.

Take `CC(=O)CCCCn1c(=O)c2c(ncn2C)n(C)c1=O`: the Potency entry was “inactive”. The same measure, in the same setting: as for `CCOC(=O)Oc1ccc(CCNC(=O)[C@H](CCSC)NC(C)=O)cc1OC(=O)OCC`, the entry is “inactive”; as for `COC1=CC(=O)C[C@@H](C)[C@]12Oc1c(Cl)c(OC)cc(OC)c1C2=O`, “inactive”. As for `CCCCCCCCCCOCC(O)CN` (stereo not given), the Potency entry was “inactive”. Same read-out and setting: the result for `N/C(=N\N=C\c1ccc(Cl)cc1)N/N=C/c1ccc(Cl)cc1` reads “inactive”; that for `CC(C)(C)c1n[nH]c(=S)n(N)c1=O`, “inactive”. For the molecule `CCCCCCCCCCCCN1CCOCC1`, the Potency result was “inactive”. As for `CC(=O)NNC(C)=O`, the Potency entry was “inactive”. The same measure, in the same setting: as for `CCN1C(=O)c2ccccc2C1Nc1ccc(OCCN2CCCCC2)cc1` (stereo not given), the entry is “inactive”.

The values above are taken from PubChem BioAssay (Tox21).
